Test systems include HCT-15 colon; HT29 colon; SNB-75 CNS; SNB-19 CNS; U251 CNS; PC-3 prostate; SK-MEL-5 melanoma; UACC-62 melanoma; SK-MEL-28 melanoma; SK-MEL-2 melanoma; EKVX NSCLC; SN12C renal; UO-31 renal; TK-10 renal; CAKI-1 renal; CCRF-CEM leukemia; MOLT-4 leukemia; ACHN renal; A498 renal; LOX IMVI melanoma.
What all share (test): NCI-60 one-dose screen, 48 h (100 = growth as untreated, 0 = no growth, -100 = all killed)
What all share (conditions): 10 µM unless noted

Among the data in PubChem BioAssay (NCI) are growth values, retold here.

About 83,000 compounds went through this panel and 20% of them were active in at least one assay; those are over-represented in the sample as a whole.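 Each cell line was grown in a 96-well plate and treated with one concentration of compound for 48 hours. Values below 10 were considered active.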 Unmarked numbers belong to inactive results. The source made the active and inactive calls.

Take `Cc1cc2cc3cc(C)c(N)cc3[n+](C)c2cc1N`: the growth with HCT-15 colon is 31.8%; in the assay with HT29 colon, -16.8% (active); with SNB-75 CNS it was 38.3%; in the assay with SNB-19 CNS, 11.6%; in the assay with U251 CNS it was 6% (active); with PC-3 prostate, 8.84% (active). Besides, the growth with SK-MEL-5 melanoma is 18.4%; in the assay with UACC-62 melanoma, 33%; with SK-MEL-28 melanoma, 21.7%; in the assay with SK-MEL-2 melanoma, -21.9% (active); in the assay with EKVX NSCLC, 14.3%; in the assay on SN12C renal it was 8.73% (active). The growth with UO-31 renal is 14%; in the assay on TK-10 renal it was 16.2%; in the assay with CAKI-1 renal it was 52.7%; in the assay on CCRF-CEM leukemia, 18.8%; with MOLT-4 leukemia, 5.32% (active).
As for `CC(C)Cc1ccc(C(C)C(=O)NCc2c[nH]c3ccc(Cl)cc23)cc1` (stereo not drawn), the growth was 91.2% in the assay on HCT-15 colon; 111% with HT29 colon; 102% in the assay on SNB-75 CNS; 96.2% in the assay with SNB-19 CNS; 91.8% with U251 CNS; 66.2% in the assay on PC-3 prostate. Besides, the growth was 85.4% with SK-MEL-5 melanoma; 66.6% in the assay with UACC-62 melanoma; 94.6% in the assay with SK-MEL-28 melanoma; 92% with SK-MEL-2 melanoma; 85.9% in the assay with EKVX NSCLC; 94% with SN12C renal. For the same compound, the growth is 65.4% in the assay with UO-31 renal; 107% in the assay on TK-10 renal; 86.6% in the assay with ACHN renal; 81.7% with CAKI-1 renal; 73.8% in the assay on CCRF-CEM leukemia; 65.6% in the assay on MOLT-4 leukemia.
As to `CCCCCCCCCCCCCCCC(=O)OC[C@@]1(O)C[C@@]23CC[C@@H]4C(C)(C)CCC[C@@]4(C)[C@@H]2CC[C@H]1C3`, the growth with HCT-15 colon is 97.9%; with HT29 colon it was 92.2%; in the assay with SNB-75 CNS, 112%; in the assay on SNB-19 CNS it was 102%; in the assay with U251 CNS it was 95.8%; in the assay with PC-3 prostate it was 94.8%. In addition, the growth in the assay on SK-MEL-5 melanoma is 98.3%; in the assay with UACC-62 melanoma, 85.8%; in the assay on SK-MEL-28 melanoma, 121%; with SK-MEL-2 melanoma, 105%; in the assay with EKVX NSCLC, 109%; with SN12C renal it was 93.6%. For the same compound, the growth with UO-31 renal was 84.7%; in the assay on ACHN renal it was 106%; in the assay with CAKI-1 renal, 74.2%; with A498 renal, 97.7%; with CCRF-CEM leukemia it was 43.2%; in the assay with MOLT-4 leukemia, 57.3%.
Turning to `O=S(=O)(NCCCNc1nccc(-c2c(-c3ccc(F)c(O)c3)nc3sccn23)n1)c1ccc(F)cc1`, the growth with HCT-15 colon was 6.51% (active); with HT29 colon, 9.5% (active); in the assay on SNB-75 CNS, 51.3%; in the assay on SNB-19 CNS, 19.7%; in the assay on U251 CNS it was 2.83% (active); in the assay with SK-MEL-5 melanoma it was -45.1% (active). Further, the growth is -42.2% (active) in the assay on UACC-62 melanoma; 2.15% (active) in the assay with LOX IMVI melanoma; 9.19% (active) in the assay with SK-MEL-28 melanoma; -29.9% (active) with SK-MEL-2 melanoma; 4.8% (active) in the assay with SN12C renal; -1.81% (active) in the assay on UO-31 renal. Also, the growth with TK-10 renal was 27.6%; in the assay on ACHN renal, 6.06% (active); in the assay on CAKI-1 renal it was 8.16% (active); with A498 renal, -10.9% (active); in the assay on CCRF-CEM leukemia it was -13.2% (active); with MOLT-4 leukemia, -3.88% (active).
Take `CCCNC(=O)Oc1ccc(/C(=C(\C)c2ccccc2)c2ccc(OCCN3CCCCC3)cc2)cc1`: the growth with HCT-15 colon was 19.2%; in the assay with HT29 colon, 4.11% (active); in the assay with SNB-75 CNS it was 88.9%; in the assay on SNB-19 CNS, 79%; in the assay with U251 CNS, 56.4%; in the assay on SK-MEL-5 melanoma, 77.8%. Further, the growth with UACC-62 melanoma was 70.6%; in the assay with SK-MEL-28 melanoma, 70.5%; in the assay with SK-MEL-2 melanoma it was 90.6%; in the assay with EKVX NSCLC, 82.2%; with SN12C renal, 71.4%; with UO-31 renal, 46.5%. The growth in the assay with TK-10 renal was 90.2%; in the assay with ACHN renal, 91%; in the assay on CAKI-1 renal it was 65.8%; with CCRF-CEM leukemia, 72.2%; in the assay with MOLT-4 leukemia it was 60.1%.
In the case of `C=C(C)[C@@H]1CC[C@]2(C(=O)N3CCN(C)CC3)CC[C@]3(C)[C@H](CC[C@@H]4[C@@]5(C)CCC(=O)C(C)(C)[C@@H]5CC[C@]43C)[C@@H]12`, the growth in the assay on HCT-15 colon is 61.7%; in the assay on HT29 colon, 39.2%; in the assay with SNB-75 CNS, 85.2%; in the assay with SNB-19 CNS it was 81.5%; in the assay with U251 CNS it was 69.7%; with PC-3 prostate, 54.7%. In addition, the growth in the assay on SK-MEL-5 melanoma was 92.1%; with LOX IMVI melanoma, 92.5%; in the assay with SK-MEL-28 melanoma, 92.7%; with SK-MEL-2 melanoma, 92.1%; in the assay on EKVX NSCLC, 96.3%; in the assay with SN12C renal it was 75.7%. Moreover, the growth is 66.7% in the assay with UO-31 renal; 102% in the assay with TK-10 renal; 77.4% in the assay with ACHN renal; 93.5% with CAKI-1 renal; 51.6% with MOLT-4 leukemia.
For `CN1CCN(c2cnc(C(=O)Nc3cc(F)cc4cccnc34)cn2)CC1`, the growth in the assay with HCT-15 colon was 30.8%; in the assay on HT29 colon it was 42.6%; with SNB-75 CNS, 95.2%; in the assay on SNB-19 CNS it was 87.4%; with U251 CNS, 79.9%; in the assay with SK-MEL-5 melanoma it was 89.2%. The growth in the assay with UACC-62 melanoma is 95.3%; with LOX IMVI melanoma, 59.6%; in the assay with SK-MEL-28 melanoma it was 67.8%; in the assay on SK-MEL-2 melanoma, 94.8%; in the assay with EKVX NSCLC, 45.5%; in the assay with SN12C renal it was 62.2%. The growth is 43% in the assay with UO-31 renal; 69.3% with TK-10 renal; 26.5% with ACHN renal; 57.3% with CAKI-1 renal; 75.7% in the assay on A498 renal; 35.6% in the assay with CCRF-CEM leukemia.
For `O=C(NNc1nc(Cl)nc(N2CCN(C(c3ccccc3)c3ccccc3)CC2)n1)c1ccccc1`, the growth was -60.1% (active) with HCT-15 colon; -78.9% (active) in the assay on HT29 colon; -26.3% (active) in the assay on SNB-75 CNS; 32.4% in the assay on SNB-19 CNS; 27.3% in the assay with U251 CNS; 79.4% in the assay with SK-MEL-5 melanoma. Also, the growth with UACC-62 melanoma was 3.38% (active); in the assay with LOX IMVI melanoma, -88.7% (active); in the assay with SK-MEL-28 melanoma it was -6.33% (active); in the assay on SK-MEL-2 melanoma, -27% (active); in the assay with SN12C renal, -24.2% (active); in the assay with UO-31 renal, 68.9%. The growth with TK-10 renal is 126%; in the assay on ACHN renal it was -39% (active); in the assay on CAKI-1 renal it was -51.9% (active); in the assay on CCRF-CEM leukemia, -25.1% (active); with MOLT-4 leukemia, -39.2% (active).
`Fc1ccc2nc3c(cc2c1)CSc1nnc(-c2ccc[nH]c2=S)n1N3`: the growth is 104% in the assay with HCT-15 colon; 108% in the assay on HT29 colon; 75.8% in the assay with SNB-75 CNS; 98.1% in the assay on SNB-19 CNS; 107% with U251 CNS; 91.5% in the assay on PC-3 prostate. Also, the growth in the assay on SK-MEL-5 melanoma is 96.4%; in the assay on LOX IMVI melanoma, 96.1%; in the assay with SK-MEL-28 melanoma it was 102%; in the assay with SK-MEL-2 melanoma it was 98.3%; with SN12C renal, 98.2%; in the assay on UO-31 renal it was 82%. In addition, the growth in the assay with TK-10 renal is 110%; in the assay on ACHN renal it was 94%; with CAKI-1 renal it was 83.8%; in the assay on A498 renal it was 92.1%; in the assay with CCRF-CEM leukemia it was 98.9%; in the assay on MOLT-4 leukemia, 101%.
